Reference: PubChem BioAssay (Tox21)
Where “and” joins values, the source holds several entries; their conditions need not be identical. Equal entries are not always repeated. Records with an inconclusive call do not appear. Where a structure was tested more than once in an assay, its records may differ in their call. Calls of active or inactive are those of the source. Unless noted, the call rests on the fitted dose curve; in most records, active means well fitted curve in the direction sought with a large enough effect in the repeat runs; inconclusive means weak or mixed curves; inactive means no such curve, though single readings can be large; an effect the other way counts as inactive or inconclusive.

Assays:
[1] = qHTS assay to identify small molecule agonists of the androgen receptor (AR) signaling pathway in the presence of an antagonist - cell viability counter screen (AID 1259379); further: nearly all actives have a fitted effect of over 25% in size; further: potency means the concentration at half of the fitted maximal effect;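 on activity change, negative = cytotoxicity: MDA-kb2 human breast cancer cells carrying an MMTV luciferase reporter; series mostly up to about 92 µM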
Method in brief: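 Cells: MDA-kb2 (MMTV-luc, AR and GR elements), 3,000/well, 5 hr settle. Added: nilutamide 3.0uM final, then compounds (15 conc.). Incubation: 16 hr, 37C, no CO2. Read-out: CellTiter-Fluor, 1 hr, fluorescence.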

[2] = qHTS assay to identify small molecule agonists of the estrogen receptor beta (ER-beta) signaling pathway - cell viability counter screen (AID 1259380); further: nearly all actives have a fitted effect of over 30% in size; further: potency means the concentration at half of the fitted maximal effect
Method in brief: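 HEK293T ER-beta-UAS-bla; 2% CS-FBS; 6 hr pre-plate, 16 hr cpd at 37C/5% CO2; LiveBLAzer read first, then CellTiter-Glo 30 min RT, luminescence.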

[3] = qHTS assay to identify small molecule antagonists of the estrogen receptor beta (ER-beta) signaling pathway - cell viability counter screen (AID 1259382); further: nearly all actives have a fitted effect of over 55% in size; further: potency means the concentration at half of the fitted maximal effect;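 on activity change, negative = cytotoxicity: HEK293T cells carrying ER-beta-UAS-bla reporter stimulated with estradiol; series mostly up to about 92 µM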
Method in brief: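 Cells: ER-beta-UAS-bla HEK293T, 2,000/well, 2% CS-FBS, 6 hr settle. Cpd + E2 (1nM final), 16 hr, 37C/5% CO2. Bla FRET substrate 2 hr RT, then CellTiter-Glo 30 min RT, luminescence.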

[4] = qHTS assay to identify small molecule agonists of the estrogen receptor alpha (ER-alpha) signaling pathway in the presence of an antagonist - cell viability counter screen (AID 1259386);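 further: cells exposed to compounds for 22 h at 37 °C before the viability read; nearly all actives have a fitted effect of over 30% in size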; further: potency means the concentration at half of the fitted maximal effect; on activity change, negative = cytotoxicity: series mostly up to about 92 µM
Method in brief: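 VM7Luc4E2, stripped-serum pre-culture 5 d; 24hr plating; +ICI-182,780 10.0nM final; cpds 15 conc, 22hr, 37C/5% CO2; CellTiter-Fluor added at 21hr, fluorescence 1hr later.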

[5] = target: Progesterone receptor (Homo sapiens) (UniProt P06401); experiment: qHTS assay to identify small molecule agonists of the progesterone receptor (PR) signaling pathway (AID 1346784; calls by dose curve; further: nearly all actives have a fitted effect of over 30% in size)
Sequence of Progesterone receptor (Homo sapiens) (P06401 whole entry, looked up): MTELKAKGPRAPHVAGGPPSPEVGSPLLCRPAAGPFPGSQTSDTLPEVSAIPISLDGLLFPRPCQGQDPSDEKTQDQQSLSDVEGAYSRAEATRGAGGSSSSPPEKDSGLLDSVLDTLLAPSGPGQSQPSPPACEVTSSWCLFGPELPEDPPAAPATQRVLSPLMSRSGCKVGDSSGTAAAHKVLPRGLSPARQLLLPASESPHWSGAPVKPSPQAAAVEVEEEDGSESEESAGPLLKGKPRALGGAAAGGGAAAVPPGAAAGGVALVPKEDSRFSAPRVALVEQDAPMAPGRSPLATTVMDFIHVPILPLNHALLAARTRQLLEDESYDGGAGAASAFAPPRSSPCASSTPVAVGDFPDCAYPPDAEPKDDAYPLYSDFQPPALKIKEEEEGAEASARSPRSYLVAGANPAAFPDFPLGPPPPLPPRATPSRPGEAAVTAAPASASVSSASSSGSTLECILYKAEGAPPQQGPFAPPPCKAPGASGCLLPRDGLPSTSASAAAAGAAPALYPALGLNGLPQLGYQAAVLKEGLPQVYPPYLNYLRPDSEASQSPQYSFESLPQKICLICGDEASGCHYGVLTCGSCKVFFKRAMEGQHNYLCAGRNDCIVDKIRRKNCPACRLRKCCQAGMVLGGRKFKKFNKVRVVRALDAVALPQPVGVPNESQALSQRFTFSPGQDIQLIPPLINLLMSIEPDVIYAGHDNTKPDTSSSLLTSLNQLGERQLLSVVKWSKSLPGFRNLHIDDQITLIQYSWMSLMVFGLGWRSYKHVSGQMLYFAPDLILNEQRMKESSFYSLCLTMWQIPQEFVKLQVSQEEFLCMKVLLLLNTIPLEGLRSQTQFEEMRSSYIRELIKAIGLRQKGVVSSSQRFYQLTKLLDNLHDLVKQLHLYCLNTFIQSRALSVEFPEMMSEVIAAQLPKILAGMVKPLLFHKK
Method in brief: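 PR-UAS-bla HEK 293T cells (beta-lactamase reporter under UAS) in 2% charcoal-stripped FBS, dosed with 23 nL compound after 6 hr, incubated 16hr at 37C. LiveBLAzer B/G FRET substrate added, fluorescence read after 2 hours.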

[6] = target: Progesterone receptor (Homo sapiens) (UniProt P06401); experiment: qHTS assay to identify small molecule antagonists of the progesterone receptor (PR) signaling pathway (AID 1346795; active means well fitted inhibition curve with a large enough effect in the signal ratio in the repeat runs, not every such curve was filed as active; the % refers to the signal ratio; further: potency means the concentration at half of the fitted maximal effect)
Method in brief: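 PR-UAS-bla HEK293T cells with beta-lactamase reporter under UAS control, in 2% charcoal-stripped FBS, treated with compounds plus 1 nM promegestone (R5020, final) for 16 hr at 37C. Read-out: FRET beta-lactamase substrate fluorescence after 2 hr at room temperature.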

[7] = qHTS assay to identify small molecule antagonists of the progesterone receptor (PR) signaling pathway - cell viability counter screen (AID 1346798); further: nearly all actives have a fitted effect of over 50% in size; further: potency means the concentration at half of the fitted maximal effect; on activity change, negative = cytotoxicity: series mostly up to about 92 µM
Method in brief: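 PR-UAS-bla HEK293T cells, 3,000/well in 2% charcoal-stripped FBS medium, dosed with compounds plus R5020 agonist and incubated 16 h at 37C. Viability then measured in the same wells by CellTiter-Glo luminescence after 30 min at RT.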

[8] = qHTS assay to identify small molecule agonists of the progesterone receptor (PR) signaling pathway - cell viability counter screen (AID 1346799; calls by dose curve; further: nearly all actives have a fitted effect of over 45% in size; further: potency means the concentration at half of the fitted maximal effect)
Method in brief: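 Counter screen in the PR-UAS-bla HEK293T wells (2% charcoal-stripped FBS, 16 h compound exposure at 37 C) after the bla read. CellTiter-Glo added, 30 min at room temperature, luminescence read as cell viability.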

[9] = qHTS assay to identify small molecule antagonists of the TGF-beta/Smad signaling pathway - cell viability counter screen (AID 1346824); further: nearly all actives have a fitted effect of over 50% in size; further: potency means the concentration at half of the fitted maximal effect
Method in brief: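 SBE-bla HEK 293T cells were plated overnight at 37 C, then given compounds in DMSO plus TGF-beta1 (added as 0.25 ng/mL solution) for 5 hr. After the bla read, CellTiter-Glo was added to the same wells and luminescence read after 30 min at room temperature.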

[10] = qHTS assay to identify small molecule agonists of the TGF-beta/Smad signaling pathway (AID 1346859; active means well fitted activation curve with a large enough effect in the signal ratio in the repeat runs, not every such curve was filed as active; the % refers to the signal ratio; further: series mostly up to about 77 µM)
Method in brief: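 SBE-bla HEK293T cells plated overnight, then compound exposure for 5 h at 37 C. Beta-lactamase reporter read with LiveBLAzer B/G FRET substrate after 2 h at room temperature, fluorescence at 405 nm excitation, 460/530 nm emission.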

[11] = target: Thyrotropin-releasing hormone receptor (Homo sapiens) (UniProt P34981); experiment: qHTS assay to identify small molecule antagonists of the thyrotropin-releasing hormone receptor (TRHR) signaling pathway (AID 1346877; active means well fitted inhibition curve with a large enough effect in the repeat runs, not every such curve was filed as active; further: series mostly up to about 51 µM)
Sequence of Thyrotropin-releasing hormone receptor (Homo sapiens) (P34981 whole entry, looked up): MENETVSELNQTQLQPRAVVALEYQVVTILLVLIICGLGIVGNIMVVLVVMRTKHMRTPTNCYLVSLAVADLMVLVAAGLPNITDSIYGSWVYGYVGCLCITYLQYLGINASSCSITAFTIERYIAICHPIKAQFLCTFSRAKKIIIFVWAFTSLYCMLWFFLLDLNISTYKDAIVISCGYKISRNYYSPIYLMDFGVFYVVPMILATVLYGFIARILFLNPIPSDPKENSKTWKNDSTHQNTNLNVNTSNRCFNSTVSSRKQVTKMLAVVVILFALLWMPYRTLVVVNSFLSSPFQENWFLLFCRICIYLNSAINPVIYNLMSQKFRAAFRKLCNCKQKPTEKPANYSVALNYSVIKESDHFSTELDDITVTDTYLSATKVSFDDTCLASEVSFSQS
Method in brief: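 Intracellular calcium fluorescence, read kinetically every second over 3 min, reports TRH-evoked signalling in HEK293 cells carrying TRHR. Test compounds were added 5 min ahead of a 1 nM TRH challenge.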

[12] = target: Thyrotropin-releasing hormone receptor (Homo sapiens) (UniProt P34981); experiment: qHTS assay to identify small molecule agonists of the thyrotropin-releasing hormone receptor (TRHR) signaling pathway (AID 1346891; calls by dose curve; further: series mostly up to about 58 µM)
Method in brief: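 HEK293 cells expressing TRHR plated 18 h at 37 C/5% CO2, calcium dye-loaded 2 h at 37 C, then compound added (agonist mode); kinetic calcium fluorescence read 3 min at 1 s intervals; 15 concentrations in triplicate.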

[13] = Human pregnane X receptor (PXR) small molecule agonists, qHTS cell viability counter screen (AID 1346977); further: nearly all actives have a fitted effect of over 50% in size; further: potency means the concentration at half of the fitted maximal effect
Method in brief: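 PXR-Luc HepG2 cells (2,000/well, 5% charcoal-stripped FBS) preincubated 5 hr, then exposed to compounds 24 hr at 37 C. Viability read in the same wells by CellTiter-Fluor fluorescence, reagent added at 23 hr, 1 hr incubation.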

[14] = qHTS assay to identify small molecule agonists or antagonists of the thyroid stimulating hormone receptor (TSHR) signaling pathway - wild type cell line counter screen (AID 1259384; calls by dose curve)
Method in brief: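 Wild-type HEK293 cells were plated 18 h at 37 C/5% CO2, pin-dosed with compound plus Ro20-1724 medium, held 30 min at room temperature, then given cAMP-d2 and anti-cAMP-cryptate; fluorescence was read after 1 h. Fifteen concentrations, triplicate.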

[15] = target: Thyrotropin receptor (Homo sapiens) (UniProt P16473); experiment: qHTS assay to identify small molecule antagonists of the thyroid stimulating hormone receptor (TSHR) signaling pathway (AID 1259385; calls by dose curve; further: nearly all actives have a fitted effect of over 20% in size)
Sequence of Thyrotropin receptor (Homo sapiens) (P16473 whole entry, looked up): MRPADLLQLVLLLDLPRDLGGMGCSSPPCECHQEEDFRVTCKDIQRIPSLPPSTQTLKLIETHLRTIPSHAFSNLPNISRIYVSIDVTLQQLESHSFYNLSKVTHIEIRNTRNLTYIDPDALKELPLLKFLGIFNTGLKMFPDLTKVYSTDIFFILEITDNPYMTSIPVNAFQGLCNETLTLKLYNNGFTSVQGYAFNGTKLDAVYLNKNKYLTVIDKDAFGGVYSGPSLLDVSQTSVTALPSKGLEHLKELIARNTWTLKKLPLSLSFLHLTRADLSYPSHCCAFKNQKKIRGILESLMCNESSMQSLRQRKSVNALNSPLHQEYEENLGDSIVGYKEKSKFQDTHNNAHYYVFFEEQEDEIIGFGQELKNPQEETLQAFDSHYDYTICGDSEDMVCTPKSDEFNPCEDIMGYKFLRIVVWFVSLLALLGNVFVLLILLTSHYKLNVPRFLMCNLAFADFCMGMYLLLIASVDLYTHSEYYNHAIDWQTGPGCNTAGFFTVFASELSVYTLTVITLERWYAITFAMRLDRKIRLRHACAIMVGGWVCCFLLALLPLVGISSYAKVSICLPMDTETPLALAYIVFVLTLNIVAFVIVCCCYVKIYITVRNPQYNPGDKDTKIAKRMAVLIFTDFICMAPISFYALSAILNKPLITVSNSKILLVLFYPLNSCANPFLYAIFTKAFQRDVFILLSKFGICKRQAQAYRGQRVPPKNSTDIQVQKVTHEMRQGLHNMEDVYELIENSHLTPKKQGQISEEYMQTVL
Method in brief: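 TSHR-HEK293 cells were plated and held 18 h at 37C/5% CO2, then given compound plus Ro20-1724 and stimulated with TSH at 1.5 ng/mL final. After 30 min at room temperature, cAMP was detected with cAMP-d2/anti-cAMP-cryptate (1 h) by fluorescence.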

[16] = qHTS assay to identify small molecule agonists of the TGF-beta/Smad signaling pathway - cell viability counter screen (AID 1346829); further: nearly all actives have a fitted effect of over 45% in size; further: potency means the concentration at half of the fitted maximal effect; on activity change, negative = cytotoxicity: top concentration of the series differs between compounds
Method in brief: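 Tox21 qHTS format: SBE-bla HEK 293T cells treated with DMSO-dissolved compounds for 5 hr; CellTiter-Glo luminescence after 30 min at room temperature.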

[17] = target: Estrogen receptor (Homo sapiens) (UniProt P03372); experiment: qHTS assay to identify small molecule agonists of the estrogen receptor alpha (ER-alpha) signaling pathway in the presence of an antagonist (AID 1259383; calls by dose curve; further: top concentration of the series differs between compounds; nearly all actives have a fitted effect of over 15% in size)
Sequence of Estrogen receptor (Homo sapiens) (P03372 whole entry, looked up): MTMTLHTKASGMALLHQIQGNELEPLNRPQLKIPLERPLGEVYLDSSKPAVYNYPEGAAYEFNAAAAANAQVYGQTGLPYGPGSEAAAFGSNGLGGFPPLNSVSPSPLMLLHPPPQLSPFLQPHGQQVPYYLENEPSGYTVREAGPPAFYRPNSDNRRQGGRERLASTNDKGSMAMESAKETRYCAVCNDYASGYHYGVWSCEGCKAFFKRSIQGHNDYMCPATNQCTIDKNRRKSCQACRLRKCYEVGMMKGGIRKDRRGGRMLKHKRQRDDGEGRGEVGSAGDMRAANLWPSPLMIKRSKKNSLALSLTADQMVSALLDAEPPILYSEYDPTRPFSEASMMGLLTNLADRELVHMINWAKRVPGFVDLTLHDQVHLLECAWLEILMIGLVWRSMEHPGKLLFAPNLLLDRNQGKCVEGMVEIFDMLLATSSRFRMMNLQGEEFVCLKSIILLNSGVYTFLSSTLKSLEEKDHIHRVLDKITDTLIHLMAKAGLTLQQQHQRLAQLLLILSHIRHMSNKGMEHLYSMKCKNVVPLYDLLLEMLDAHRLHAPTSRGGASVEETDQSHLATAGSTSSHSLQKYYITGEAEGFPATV
Method in brief: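 VM7Luc4E2, endog. ER-alpha + 4×ERE-luc; charcoal-stripped FBS, phenol red-free, 5 d; 24hr plating; +10.0nM ICI-182,780 (final); cpds 15 conc, 22hr, 37C/5% CO2; ONE-Glo luminescence.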

[18] = target: Androgen receptor (Homo sapiens) (UniProt P10275); experiment: qHTS assay to identify small molecule agonists of the androgen receptor (AR) signaling pathway in the presence of an antagonist (AID 1259381; calls by dose curve; further: nearly all actives have a fitted effect of over 15% in size; further: potency means the concentration at half of the fitted maximal effect)
Sequence of Androgen receptor (Homo sapiens) (P10275 whole entry, looked up): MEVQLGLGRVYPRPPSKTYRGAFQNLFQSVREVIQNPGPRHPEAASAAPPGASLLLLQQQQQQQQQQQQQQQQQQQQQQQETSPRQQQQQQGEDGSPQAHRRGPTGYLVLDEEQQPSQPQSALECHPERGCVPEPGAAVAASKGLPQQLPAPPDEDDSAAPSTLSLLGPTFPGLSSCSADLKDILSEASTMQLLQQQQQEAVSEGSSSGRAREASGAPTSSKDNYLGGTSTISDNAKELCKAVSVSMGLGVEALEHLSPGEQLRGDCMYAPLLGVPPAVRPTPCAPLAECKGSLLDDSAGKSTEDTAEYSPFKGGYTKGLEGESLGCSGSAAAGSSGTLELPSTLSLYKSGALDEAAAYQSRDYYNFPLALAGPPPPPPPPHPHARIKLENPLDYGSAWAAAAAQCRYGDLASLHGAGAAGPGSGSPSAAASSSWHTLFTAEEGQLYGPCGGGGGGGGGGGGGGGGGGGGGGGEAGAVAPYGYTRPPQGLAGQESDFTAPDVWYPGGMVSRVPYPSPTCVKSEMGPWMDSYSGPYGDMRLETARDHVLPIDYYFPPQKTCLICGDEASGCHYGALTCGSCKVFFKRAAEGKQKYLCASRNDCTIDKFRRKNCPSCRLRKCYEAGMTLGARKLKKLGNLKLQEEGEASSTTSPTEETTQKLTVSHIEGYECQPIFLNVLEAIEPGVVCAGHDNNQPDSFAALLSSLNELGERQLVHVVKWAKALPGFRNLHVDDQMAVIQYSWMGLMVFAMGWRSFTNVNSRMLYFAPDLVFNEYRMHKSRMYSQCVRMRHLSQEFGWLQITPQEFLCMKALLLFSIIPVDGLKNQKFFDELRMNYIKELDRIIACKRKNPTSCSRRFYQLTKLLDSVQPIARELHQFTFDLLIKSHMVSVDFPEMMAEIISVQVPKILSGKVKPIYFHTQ
Method in brief: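 MDA-kb2 cells, 3,000/well, rested 5hr at 37C/0% CO2 → nilutamide 3.0uM final or buffer → compounds, 15 conc. → 16hr at 37C → ONE-Glo, 30min RT → luminescence.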
On the % scale 0 is the no-effect control and ±100 the full control effect.

COc1cccc(O)c1
inactive: Potency [1] | Potency [2] | Potency [3] | Potency [4] | outcome [5] | Potency [6] | Potency [7] | Potency [8] | Potency [9] | Potency [10] | Potency [11] | Potency [12] | Potency [13]

C=CC(=O)OCCOCC(CC)(COCCOC(=O)C=C)COCCOC(=O)C=C
inactive: outcome [14] | Potency [15] | Potency [9] | Potency [16] | Potency [10]
active: Potency [1] 40.2 µM | Potency [2] 89.9 µM | Potency [6] 28.4 µM | Potency [7] 63.7 µM | Potency [8] 63.7 µM | Potency [13] 63.7 µM

CN1[C@@H]2CC[C@H]1CC(OC(=O)C(CO)c1ccccc1)C2 (some centres not stated)
active: Potency [2] 68.5 µM | Potency [8] 61.1 µM
inactive: Potency [1] | Potency [3] | Potency [4] | Potency [6] | Potency [7] | Potency [10] | Potency [13]

O=C(Nc1ccc(Cl)c(Cl)c1)c1cc(Cl)cc(Cl)c1O
inactive: Potency [17] | outcome [5] | Potency [12]
active: Potency [1] 6.86 µM | Potency [2] 21.7 µM | Potency [3] 19.3 µM | Potency [4] 7.7 µM | Potency [6] 4.86 µM | Potency [13] 4.86 µM

COc1ccc(C#N)cc1
inactive: Potency [1] | Potency [3] | Potency [17] | outcome [14] | Potency [15] | Potency [4] | Potency [6] | Potency [8] | Potency [9] | Potency [16] | Potency [10] | Potency [11] | Potency [12] | Potency [13]

CCCN(CCc1cccs1)[C@H]1CCc2c(O)cccc2C1
inactive: Potency [1] | Potency [3] | Potency [17] | outcome [14] | Potency [15] | Potency [4] | outcome [5] | Potency [7] | Potency [8] | Potency [9] | Potency [16] | Potency [10] | Potency [11] | Potency [12]
active: Potency [6] 29.8 µM

CCN1CCN(c2cc(-c3ccc(F)cc3)c3c(n2)CCCCCC3)CC1
inactive: activity change, negative = cytotoxicity [1] -1.28% [at 19 µM] | activity change, negative = cytotoxicity [3] -0.898% [at 19 µM] | cAMP activity change [14] 2.43% [at 18.9 µM] | activity change, negative = cytotoxicity [4] -2.28% [at 19 µM] | activation [5] -3.65% [at 19 µM] | activity change, negative = inhibition [6] -13.2% [at 18.9 µM] | activity change, negative = cytotoxicity [7] 1.1% [at 18.9 µM] | activity change, negative = cytotoxicity [8] 2.26% [at 19 µM] | viability change, negative = cytotoxic [9] 0.113% [at 15.8 µM] | activity change, negative = cytotoxicity [16] -0.583% [at 15.8 µM] | activation [10] -2.06% [at 15.8 µM] | activity, negative = inhibition [11] 1.24% [at 10.5 µM] | activation [12] 0.262% [at 11.8 µM] | activity change, negative = cytotoxicity [13] 0.184% [at 19 µM]

CC(C)(C)CC(C)(C)c1ccccc1O
inactive: Potency [1] | outcome [14] | Potency [15]
active: Potency [2] 43.5 µM | Potency [3] 61.4 µM | Potency [4] 61.4 µM | Potency [9] 31.1 µM | Potency [16] 49.2 µM | Potency [13] 70.8 µM

CCc1cccc(CC)c1NC(=O)C(=O)O
inactive: Potency [1] | Potency [18] | Potency [3] | Potency [17] | outcome [14] | Potency [15] | Potency [4] | outcome [5] | Potency [6] | Potency [7] | Potency [8] | Potency [9] | Potency [16] | Potency [10] | Potency [11] | Potency [12] | Potency [13]

CCOC(=O)CN
inactive: Potency [1] | Potency [2] | Potency [3] | outcome [14] | Potency [15] | outcome [5] | Potency [6] | Potency [9] | Potency [16] | Potency [10] | Potency [13]

O=C(Oc1ccccc1)c1cccc(C(=O)Oc2ccccc2)c1
active: Potency [18] 0.644 µM | Potency [6] 25.7 µM | Potency [7] 64.4 µM
inactive: Potency [1] | Potency [3] | outcome [14] | Potency [15] | Potency [4] | Potency [16] | Potency [11] | Potency [12] | Potency [13]

CNC(=S)NN
inactive: Potency [1] | Potency [17] | outcome [14] | Potency [15] | Potency [4] | Potency [9] | Potency [16] | Potency [10]
active: Potency [2] 17.2 µM | Potency [6] 8.63 µM | Potency [7] 13.7 µM | Potency [13] 12.2 µM

CCCCCCC(C)OC(=O)COc1nc(F)c(Cl)c(N)c1Cl (configuration not stated)
active: Potency [2] 68.6 µM
inactive: Potency [1] | Potency [3] | outcome [14] | Potency [15] | Potency [4] | Potency [7] | Potency [8] | Potency [9] | Potency [16] | Potency [10] | Potency [11] | Potency [12]

CC(=O)Nc1ccc(O)cc1
inactive: Potency [1] | Potency [2] | Potency [3] | Potency [7] | Potency [8] | Potency [16] | Potency [11] | Potency [12] | Potency [13]

CCCC(CC)CCCCCCCN (configuration not stated)
active: Potency [1] 62.6 µM | Potency [8] 28 µM
inactive: Potency [3] | Potency [17] | outcome [14] | Potency [15] | Potency [4] | outcome [5] | Potency [6] | Potency [9] | Potency [16] | Potency [10] | Potency [11] | Potency [12]

CSc1ccc2c(c1)N(CCC1CCCCN1C)c1ccccc1S2 (configuration not stated)
68.3 µM (active) and inactive: Potency [4]
inactive: outcome [14] | Potency [10]
active: Potency [1] 54.3 µM and 29.8 µM | Potency [2] 19.3 µM and 18.8 µM | Potency [3] 15.3 µM and 13.3 µM | Potency [7] 21.6 µM and 23.7 µM | Potency [16] 54.7 µM

NCCCC(O)(P(=O)(O)O)P(=O)(O)O
inactive: Potency [1] | Potency [2] | Potency [3] | outcome [14] | Potency [15] | Potency [4] | outcome [5] | Potency [6] | Potency [7] | Potency [8] | Potency [9] | Potency [16] | Potency [10] | Potency [11] | Potency [12] | Potency [13]

Oc1cc2ccccc2cc1O
inactive: Potency [1] | Potency [18] | Potency [3] | outcome [14] | Potency [15] | Potency [4] | outcome [5] | Potency [6] | Potency [7] | Potency [8] | Potency [13]
